# Hits are enriched below; roughly 5.4% of the tested compounds scored in any of these assays.
# MPTP block – inhibitors of mitochondrial permeability transition pore | inhibition, % at 10 µM | hit rate 1.4% among 360,000 | isolated mouse mitochondria, Ca2+ swelling absorbance, 30 min | AID 602449;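 active means inhibition of 50% or more, scaled per plate between neutral and stimulator controls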;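 further: 0% = DMSO wells given calcium and 100% = 1 mM EGTA wells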
# CSC inhib – cancer stem cell inhibition; inhibition, % at 7.5 µM; cancer stem cell-like cells viability, luminescence; AID 2717; hit rate 1.1% among 300,000; in the data active means inhibition above about 75%; inconclusive means no clear call, values can overlap the other calls; tested in HMLE shEcad cells
# SKKanGAS inh – SKKanGAS growth inhibition; S. pyogenes SKKanGAS, kanamycin growth, BacTiter-Glo, 6 h; inhibition, % at 7.5 µM; hit rate 1.3% among 300,000; AID 1662;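 active means mean replicate score, as percent of positive control median, at least 50; inconclusive means mean below 50 but one replicate at or above 50; inactive means mean and every replicate below 50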;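 further: strain carries kanamycin resistance gene driven by streptokinase promoter and grows in 40 µg/ml kanamycin; loss of luminescence reflects streptokinase promoter inhibition or plain growth inhibition; 0% = median of DMSO wells and 100% = positive control at its reference dose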
# Calb FLC – affects C. albicans growth with fluconazole; C. albicans CaCi-2 (fluconazole-resistant clinical isolate) + fluconazole, Alamar Blue growth, 48 h; growth inhibition, % (no concentration beside the values); hit rate 0.57% among 300,000;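 active means growth inhibition above about 58% in most replicates, limit read from the data, passing the limit was not always enough; inconclusive means exactly half the replicates above a set limit; inactive means most replicates below a set limit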;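 further: all wells also contain fluconazole at 8 µg/ml as a sub-toxic cotreatment; 0% = median of DMSO wells and 100% = median of geldanamycin control wells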
# Mdm2 MdmX PPI – human Mdm2/MdmX binding inhibition | inhibition, % at 8 µM | hit rate 3% among 330,000 | O15151+Q00987 | SaOS-2 split-luciferase Mdm2/MdmX complementation, luminescence | AID 485346;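 active means inhibition of at least 50% at 8 µM in the primary screen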
# Target sequence (O15151 whole entry, looked up): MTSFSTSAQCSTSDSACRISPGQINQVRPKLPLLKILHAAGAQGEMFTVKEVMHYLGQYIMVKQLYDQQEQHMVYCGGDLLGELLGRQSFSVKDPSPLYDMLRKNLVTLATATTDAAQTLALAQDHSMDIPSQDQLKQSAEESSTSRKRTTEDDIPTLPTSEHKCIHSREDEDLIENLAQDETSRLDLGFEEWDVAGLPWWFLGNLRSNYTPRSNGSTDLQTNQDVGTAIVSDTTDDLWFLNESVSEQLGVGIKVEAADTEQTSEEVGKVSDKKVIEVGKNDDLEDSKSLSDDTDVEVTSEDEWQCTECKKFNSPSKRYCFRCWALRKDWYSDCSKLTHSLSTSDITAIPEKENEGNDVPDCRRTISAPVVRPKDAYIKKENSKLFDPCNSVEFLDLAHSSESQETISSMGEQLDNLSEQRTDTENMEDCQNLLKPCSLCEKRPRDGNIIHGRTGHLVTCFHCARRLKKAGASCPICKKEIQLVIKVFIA
# Target sequence (Q00987 whole entry, looked up): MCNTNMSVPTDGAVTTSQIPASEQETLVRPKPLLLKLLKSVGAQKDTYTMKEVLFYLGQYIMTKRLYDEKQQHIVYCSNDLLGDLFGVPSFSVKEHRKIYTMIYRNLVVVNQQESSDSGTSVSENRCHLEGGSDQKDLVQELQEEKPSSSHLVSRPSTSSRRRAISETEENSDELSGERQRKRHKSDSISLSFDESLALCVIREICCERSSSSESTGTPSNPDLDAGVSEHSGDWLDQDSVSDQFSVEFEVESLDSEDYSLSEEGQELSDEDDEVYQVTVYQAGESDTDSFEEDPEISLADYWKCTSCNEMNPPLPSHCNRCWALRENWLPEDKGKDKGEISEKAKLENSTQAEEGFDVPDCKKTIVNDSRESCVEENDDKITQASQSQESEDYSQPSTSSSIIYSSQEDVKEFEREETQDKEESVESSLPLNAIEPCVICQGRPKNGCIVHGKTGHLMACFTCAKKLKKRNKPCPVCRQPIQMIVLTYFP
# Beta cell apopt – blocks beta cell apoptosis. INS-1E cytokine-induced death, ATP luminescence, 48 h; percent of positive-control rescue, neutral wells zero. protection from apoptosis, % (concentration not given with the values). hit rate 0.8% among 300,000. AID 435005;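 active means Every replicate reaches about 75%, or at least half do and their mean reaches it too, limit read from the data; inconclusive means At least half of replicates reach the limit but their mean does not; inactive means Under half of replicates reach the limit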;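 further: 0% = cytokine-treated negative control wells and 100% = positive control rescue; higher means more ATP so stronger rescue from cytokine killing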
# Mdm2 MdmX conf – human Mdm2/MdmX binding inhibition, confirmed; shares compounds with Mdm2 MdmX PPI; luminescent assay; inhibition, % at 8 µM; hit rate 55% among 10,000; AID 489028; in the data active means inhibition above about 40%
# Full FLuc ctr – inhibits full-length luciferase, flagging false Mdm2/MdmX hits; shares compounds with Mdm2 MdmX PPI; AID 504607; inhibition, % at 8 µM; SaOS-2 full-length luciferase counterscreen, luminescence; hit rate 77% among 6,200;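 active means mean inhibition at 8 µM reaching about 37%, which flags the compound as non-specific, limit read from the data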;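 further: p53-null SaOS-2 cells with luciferase driven by a doxycycline-inducible promoter; compound on cells about two nights before reading with doxycycline added after day one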
# * marks the source's active call; other numbers are inactive results; ? = inconclusive; / = no result given; ! = not active in a repeat.
SMILES,MPTP block,CSC inhib,SKKanGAS inh,Calb FLC,Mdm2 MdmX PPI,Beta cell apopt,Mdm2 MdmX conf,Full FLuc ctr
CC(C)c1ccc2c(c1)C(N1CCNCC1)Cc1ccc(F)cc1S2 (stereo unspecified),/,102*,38,70,62*,116*,34,/
Cc1ccccc1/C=C/C(=O)c1ccc([N+](=O)[O-])o1,/,41,62*,16,100*,122*,86*,55*
COc1ccc(/C=C(\NC(=O)c2ccccc2)C(=O)N2CCN(C)CC2)cc1,0,/,-2,-12,1,-11,/,/
COC(=O)C1=C(C)N=c2s/c(=C3\C(=O)Nc4ccccc43)c(=O)n2C1c1ccccc1 (stereo unspecified),/,/,13,4,47,/,/,/
O=C(Nc1ccc(F)cc1F)NC1CCN(S(=O)(=O)c2ccc(F)cc2)CC1,-1,-1,-1,2,22,-4,/,/
COc1ccc(N2CCN(C(=O)Cn3ncc4c([nH]c5ccccc54)c3=O)CC2)cc1,2,8,-10,0,50*,-2,16,/
O=C(Nc1ccc(N2CCN(C(=O)c3ccco3)CC2)c(Cl)c1)c1cc2ccccc2o1,-2,-7,40,19,100*,47,75*,51*
Cc1ccc(S(=O)(=O)Nc2cccc3cccnc23)cc1,-1,78*,?,7,99*,35,99*,52*
Cc1nn(Cc2ccc(Cl)cc2)c(C)c1NC(=O)c1cc(C(C)C)on1,2,5,4,-8,31,8,/,/
CO/N=C\CC(=O)Nc1ccc(Oc2ccccc2)cc1,-2,1,3,-38,52*,-9,63*,73*
CCOC(=O)NC(NC(=S)Nc1ccc(OC)cc1)C(Cl)(Cl)Cl (stereo unspecified),8,/,1,-17,-2,0,/,/
O=C(NNc1cc(Cl)ccc1Cl)c1c(F)cccc1Cl,3,-1,-8,6,-20,-2,/,/
COc1cccc(C2Nc3ccccc3NC3=C2C(=O)CC(C)(C)C3)c1 (stereo unspecified),2,-19,0,-4,21,6,/,/
COc1cc(NS(=O)(=O)c2ccc(C)cc2)c2ncccc2c1,2,38,82*,?,89*,45,99*,5
Oc1ccccc1C1SC(c2ccccc2O)SC(c2ccccc2O)S1 (stereo unspecified),9,/,/,/,/,/,/,/
Cc1ccc(/C=N/Nc2nc3ccccc3[nH]2)s1,1,30,7,?,-93,15,/,/
O=C1OC(Nc2nc(-c3ccc(F)cc3)cs2)c2ccccc21 (stereo unspecified),0,42,0,-7,63*,21,23,/
O=C(c1ccccc1)N1CCN(C(=O)c2ccccc2)c2ccccc21,0,/,/,/,/,/,/,/
COc1ccc(CNCCC(c2ccc(OC(C)C)cc2)c2ccccc2OC)cc1 (stereo unspecified),7,103*,2,15,97*,?,54*,68*
CCc1nnc(NC(=O)c2nc(S(=O)(=O)Cc3ccccc3)ncc2Cl)s1,0,101*,0,-8,100*,-37,49*,6
CCn1cc(C(=O)NCCC(C)C)c(=O)c2cc(F)c(N3CCN(C(=O)c4ccco4)CC3)cc21,-3,29,26,-6,54*,11,42*,63*
O=C(c1ccc(Cl)cc1)N1CCCCC(Sc2nnc(-c3ccc4c(c3)OCO4)o2)C1=O (stereo unspecified),-1,8,3,8,84*,-3,82*,50*
CC1CCCCN1S(=O)(=O)c1ccc(C(=O)Nc2nnc(-c3ccncc3)o2)cc1 (stereo unspecified),-1,29,27,21,22,15,/,/
CCOC(=O)c1sc(Nc2ccccc2)nc1C,-1,-4,-3,0,-36,-1,/,/
CC(=O)O[C@H]1C(=O)[C@@]2(C)[C@H]([C@H](OC(=O)c3ccccc3)[C@]3(O)C[C@H](OC(=O)[C@H](O)[C@@H](NC(=O)c4ccccc4)c4ccccc4)C(C)=C1C3(C)C)[C@]1(OC(C)=O)CO[C@@H]1C[C@@H]2O,-1,63,/,/,65*,-15,64*,57*
SMILES,MPTP block,CSC inhib,SKKanGAS inh,Calb FLC,Mdm2 MdmX PPI,Beta cell apopt,Mdm2 MdmX conf,Full FLuc ctr
Cc1ccc(S(=O)(=O)N2CCOCC2)cc1NC(=O)CSc1nnnn1C1CCCC1,0,/,/,/,-2,4,/,/
COc1ccc(C2c3c(ncn(CCCN4CCOCC4)c3=N)Oc3ccc4ccccc4c32)cc1OC (stereo unspecified),-3,-7,0,12,86*,-2,51*,67*
Cc1cc(Oc2ccc(-c3nnc(-c4ccccc4)o3)cc2[N+](=O)[O-])ccc1Cl,3,-10,-4,2,75*,1,2,/
Cc1ccccc1OCc1n(CC(=O)OC2CC(C)CCC2C(C)C)c2ccccc2[n+]1C (stereo unspecified),8,10,20,99*!,65*,114*,99*,60*
COc1ccccc1NC(=O)Nc1nc(CC(=O)N2CCN(c3ccc(F)cc3)CC2)cs1,1,5,-2,-1,70*,/,40*,83*
Cc1ccc2[nH]c3c(=O)n(CC(=O)NCCCN4CCN(c5ccc(F)cc5)CC4)ncc3c2c1,1,-16,5,7,69*,-1,36,/
Cn1c(-c2cccc(OCc3ccccc3)c2)nc2c1c(=O)[nH]c(=O)n2Cc1ccccc1,-8,6,/,/,85*,10,38,/
COCc1nnc(NC(=O)c2ccc(S(=O)(=O)N(CC(C)C)CC(C)C)cc2)o1,3,26,34,-10,44,4,/,/
COc1cc(C(=O)Nc2ccc3c(c2)N(C(=O)CCN(C)C)c2ccccc2CC3)cc(OC)c1OC,2,-2,-2,-25,61*,1,41*,100*
CC(=O)OCC1=C(C(=O)O)N2C(=O)[C@@H](NC(=O)Cc3ccccc3)[C@H]2SC1,-2,/,/,/,/,/,/,/
Clc1ccccc1-c1nnc2sc(-c3ccc4c(c3)OCO4)nn12,-2,54,20,37,65*,3,40,83*
CCOC(=O)[C@H]1[C@H]2COc3ccc(Cl)cc3[C@@H]2N2C(=O)CN(CC3CCCO3)C(=O)[C@@]12C (stereo partly specified),0,-4,/,/,6,-1,/,/
O=C(Nc1ccc(O)cc1)c1c(O)c2c([nH]c1=O)CCCC2,-3,/,2,24,-113,/,/,/
CC(C)NC(=O)CN1CCN(c2ncccn2)CC1,1,14,9,1,0,-5,/,/
COc1ccccc1C(=O)Nc1ccc(Oc2ncnc3sc(-c4ccccc4)cc23)cc1,1,4,14,9,9,4,/,/
CCOC(=O)c1sc(NC(=O)CSc2nc(-c3ccco3)cc(C(F)(F)F)n2)c(C(=O)OC)c1C,1,14,9,12,73*,-6,29,17
COc1ccc(NC(=O)CC2CC3CCC2C3)cn1 (stereo unspecified),0,-11,-17,-9,-2,-1,/,/
CCOCCOC(=O)c1[nH]c2c(c1C)C(=O)CC(c1ccccc1)C2 (stereo unspecified),0,55,-5,-4,50*,42,56*,96*
c1ccc(-c2ccc(-c3nc(-c4ccccn4)no3)cc2)cc1,-1,-10,18,25,97*,70,89*,23

# Screening results: PubChem, several laboratories
